This note sets out measurements from PubChem BioAssay (EPA / NIEHS).

Read-out in assay [1]: Human Leukocyte Antigen - DR isotype (HLADR), HLA-DRA (gene 3122)
As to the kind of experiment: BSK_3C_HLADR: BioMAP Diversity Plus: 3C Assay for Human Leukocyte Antigen - DR isotype (HLADR) Biomarker Activity (AID 2283019).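 For outcome: ELISA of cell-surface HLA-DR on HUVEC 24 h after dosing.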 Particulars: primary human endothelial cells (HUVEC); actives raise or lower the signal. A digest of the protocol:
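Endothelial cells from human umbilical vein are treated with test chemical; after 24 h, HLA-DR levels are measured by ELISA. Data are fitted in both directions using DMSO as the baseline.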

Read-out in assay [2]: Interleukin-8 (IL8), CXCL8 (gene 3576)
As to the kind of experiment: BSK_3C_IL8: BioMAP Diversity Plus: 3C Assay for Interleukin-8 (IL8) Biomarker Activity (AID 2283020). As to conditions: primary human endothelial cells (HUVEC); actives raise or lower the signal. A digest of the protocol: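 Endothelial primary cells of human umbilical vein origin are dosed with chemical; after 24 h the IL-8 biomarker is measured by ELISA, and concentration–response is fitted in both directions versus DMSO.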

Read-out in assay [3]: Monokine induced gamma interferon (MIG), CXCL9 (gene 4283)
As to the kind of experiment: BSK_3C_MIG: BioMAP Diversity Plus: 3C Assay for Monokine induced gamma interferon (MIG) Biomarker Activity (AID 2283021). Particulars: primary human endothelial cells (HUVEC); actives raise or lower the signal. A digest of the protocol: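 Endothelial primary cells (human umbilical vein) are dosed with test chemical in the 3C system. MIG levels are measured by ELISA at 24 h and fitted in both directions relative to DMSO.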

Assay [4] can be described thus: BSK_3C_SRB: Viability Assessment in the BioMAP Diversity Plus: 3C Assay (AID 2283023).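 Note: fitted both ways against DMSO so a hit may be signal rise or drop.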 Particulars: primary human endothelial cells (HUVEC). A digest of the protocol: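 Cells were dosed with chemical, cultured 24 h, fixed with 10% TCA, stained with 0.1% SRB and read at 560 nm. Human umbilical vein endothelium was used; DMSO served as negative control and baseline.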

Read-out in assay [5]: Matrix Metallopeptidase 1 (MMP1), MMP1 (gene 4312)
As to the kind of experiment: BSK_BE3C_MMP1: BioMAP Diversity Plus: BE3C Assay for Matrix Metallopeptidase 1 (MMP1) Biomarker Activity (AID 2283024). As to conditions: primary human bronchial epithelial cells; actives raise or lower the signal. A digest of the protocol:
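MMP1 signal, measured by ELISA after a 24 h chemical exposure of human primary bronchial epithelial cells, is analysed with bidirectional fitting using DMSO as negative control.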

The nature of assay [6]: BSK_3C_Vis: BioMAP Diversity Plus: 3C Assay for Morphology Visualization (AID 2283025).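 Note: fitted both ways so gain or loss versus DMSO counts.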 Particulars: primary human endothelial cells (HUVEC). A digest of the protocol:
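Morphology read by light microscopy serves as a background control for the multiplexed 3C assay in human umbilical vein endothelial cells, taken 24 h after dosing, with DMSO as the negative control and bidirectional curve fitting.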

Read-out in assay [7]: Pselectin, SELP (gene 6403)
As to the kind of experiment: BSK_4H_Pselectin: BioMAP Diversity Plus: 4H Assay for Pselectin Biomarker Activity (AID 2283026). Particulars: primary human endothelial cells (HUVEC); actives raise or lower the signal. A digest of the protocol:
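Endothelial primary cells (human umbilical vein) are dosed, incubated 24 h, and assayed for surface P-selectin by ELISA; responses in either direction are fitted relative to the DMSO negative control.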

Assay [8] can be described thus: BSK_4H_SRB: Viability Assessment in the BioMAP Diversity Plus: 4H Assay (AID 2283027).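 Note: cells exposed to compound for 24 h before staining.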 Particulars: primary human endothelial cells (HUVEC). A digest of the protocol: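 HUVEC, 24 h post-dose; 10% TCA fix, 0.1% SRB stain, A560 nm. Total protein = overt cytotoxicity, parallel to biomarker read. Bidirectional fit vs DMSO baseline.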
The nature of assay [9]: BSK_BE3C_SRB: Viability Assessment in the BioMAP Diversity Plus: BE3C Assay (AID 2283028). As to conditions: primary human bronchial epithelial cells. A digest of the protocol: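 Overt cytotoxicity was assessed as total protein in confluent human primary bronchial epithelial cultures 24 h after chemical addition, using 0.1% sulforhodamine B staining read at 560 nm.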
Read-out in assay [10]: Thrombomodulin, THBD (gene 7056)
As to the kind of experiment: BSK_3C_Thrombomodulin: BioMAP Diversity Plus: 3C Assay for Thrombomodulin Biomarker Activity (AID 2283029). As to conditions: primary human endothelial cells (HUVEC); actives raise or lower the signal. A digest of the protocol:
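Endothelial cells from umbilical vein are dosed with test chemical and incubated 24 h. Thrombomodulin is then quantified by ELISA, with DMSO serving as negative control and activity baseline.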

Read-out in assay [11]: Human Leukocyte Antigen - DR isotype (HLADR), HLA-DRA (gene 3122)
As to the kind of experiment: BSK_BE3C_HLADR: BioMAP Diversity Plus: BE3C Assay for Human Leukocyte Antigen - DR isotype (HLADR) Biomarker Activity (AID 2283032). Particulars: primary human bronchial epithelial cells; actives raise or lower the signal. A digest of the protocol:
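Chemicals are dosed onto BE3C bronchial epithelial cultures of human origin and left 24 h. HLA-DR is then measured by ELISA, and the endpoint is fitted in both directions using DMSO as the activity baseline.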

Read-out in assay [12]: Vascular cell adhesion molecule 1 (VCAM1), VCAM1 (gene 7412)
As to the kind of experiment: BSK_4H_VCAM1: BioMAP Diversity Plus: 4H Assay for Vascular cell adhesion molecule 1 (VCAM1) Biomarker Activity (AID 2283033).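 Note: cell-surface VCAM-1 protein measured by ELISA.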 As to conditions: primary human endothelial cells (HUVEC); actives raise or lower the signal. A digest of the protocol: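 Chemicals are added to primary human umbilical vein endothelial cells. After 24 h, VCAM-1 levels are measured by ELISA. Values come from bidirectional fitting referenced to DMSO.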

Read-out in assay [13]: Interferon-gamma inducible Protein 10 (IP10), CXCL10 (gene 3627)
As to the kind of experiment: BSK_BE3C_IP10: BioMAP Diversity Plus: BE3C Assay for Interferon-gamma inducible Protein 10 (IP10) Biomarker Activity (AID 2283034). Particulars: primary human bronchial epithelial cells; actives raise or lower the signal. A digest of the protocol:
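IP-10 quantified by ELISA serves as the endpoint. Cells: primary human bronchial epithelium, read 24 h after compound addition. Activity is derived by bidirectional fitting with DMSO as negative control.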

Read-out in assay [14]: Monokine induced gamma interferon (MIG), CXCL9 (gene 4283)
As to the kind of experiment: BSK_BE3C_MIG: BioMAP Diversity Plus: BE3C Assay for Monokine induced gamma interferon (MIG) Biomarker Activity (AID 2283035).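 Note: MIG protein measured by ELISA in BE3C cultures after 24 h of dosing.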 Particulars: primary human bronchial epithelial cells; actives raise or lower the signal. A digest of the protocol:
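Dose cells (human primary bronchial epithelial), incubate 24 h, quantify MIG by ELISA, then fit concentration–response in both directions relative to DMSO control.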

Read-out in assay [15]: Transforming growth factor beta 1 (TGFb1), TGFB1 (gene 7040)
As to the kind of experiment: BSK_BE3C_TGFb1: BioMAP Diversity Plus: BE3C Assay for Transforming growth factor beta 1 (TGFb1) Biomarker Activity (AID 2283036;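 for outcome: TGF-b1 protein level measured by ELISA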). Particulars: primary human bronchial epithelial cells; actives raise or lower the signal. A digest of the protocol:
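Bronchial epithelial primary cells are treated with test chemical, then TGF-b1 is quantified by ELISA after 24 hours. Values derive from bidirectional fitting against DMSO, with cytotoxicity checked by SRB staining in parallel cultures.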

Read-out in assay [16]: Plasminogen activator inhibitor-1 (PAI1), SERPINE1 (gene 5054)
As to the kind of experiment: BSK_BE3C_PAI1: BioMAP Diversity Plus: BE3C Assay for Plasminogen activator inhibitor-1 (PAI1) Biomarker Activity (AID 2283037). Particulars: primary human bronchial epithelial cells; actives raise or lower the signal. A digest of the protocol: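 Values derive from bidirectional fitting against DMSO baseline of PAI-1 levels, measured by ELISA in human bronchial epithelial cells 24 h after compound addition.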

Read-out in assay [17]: urokinase plasminogen activator (uPA), PLAU (gene 5328)
As to the kind of experiment: BSK_BE3C_uPA: BioMAP Diversity Plus: BE3C Assay for urokinase plasminogen activator (uPA) Biomarker Activity (AID 2283038).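 Note: uPA protein level quantified by ELISA in cell cultures; uPA read one day after compound addition.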 Particulars: primary human bronchial epithelial cells; actives raise or lower the signal. A digest of the protocol:
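Measured by ELISA: uPA from human primary bronchial epithelial cells 24 h after chemical treatment. Values derive from bidirectional curve fitting with DMSO serving as negative control. Total protein by SRB staining in parallel wells flagged overt cytotoxicity.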

Read-out in assay [18]: Vascular endothelial growth factor receptor 2 (Homo sapiens) (UniProt P35968)
As to the kind of experiment: BSK_4H_VEGFRII: BioMAP Diversity Plus: 4H Assay for Vascular endothelial growth factor receptor 2 (VEGFR2) Biomarker Activity (AID 2283031). Particulars: primary human endothelial cells (HUVEC); actives raise or lower the signal. A digest of the protocol: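 VEGFRII levels on human vascular endothelial primary cells were determined by ELISA at 24 hours post-dosing, with gain- or loss-of-signal fitted against DMSO controls.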

Read-out in assay [19]: Urokinase-type plasminogen activator receptor (uPAR), PLAUR (gene 5329)
As to the kind of experiment: BSK_4H_uPAR: BioMAP Diversity Plus: 4H Assay for Urokinase-type plasminogen activator receptor (uPAR) Biomarker Activity (AID 2283030). Particulars: primary human endothelial cells (HUVEC); actives raise or lower the signal. A digest of the protocol:
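Chemicals are dosed onto human vascular endothelial primary cells (umbilical vein). After 24 h, uPAR is read by ELISA. Gain or loss of signal is fitted relative to DMSO.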

Active and inactive are the calls of the source. Rule for the calls: active = hit-call score of the fitted dose curve at least 0.9, where 1 is the maximum; inactive = score below 0.9.

On to `CCCOC(=O)c1ccc(C(=O)OCCC)nc1`, for which the result in [1], in [2], in assay [3], in assay [4], in [5] and in assay [6] was inactive. Besides, the result in assay [7], in assay [8], in assay [9], in assay [10], in [11] and in assay [12] was inactive. Moreover, the outcome in assay [13], in assay [14], in [15] and in [16] was inactive.

With `COC(=O)c1ccccc1C(=O)O`, the AC50 (commonly the concentration giving half of the maximal activity seen) in assay [1] was 9.98 µM (active). Further, the outcome in assay [2], in [3], in [4], in [5], in assay [6] and in assay [7] was inactive. Further, the result in assay [8], in assay [9], in assay [10], in assay [11], in [12] and in [13] was inactive. Besides, the result in [15] was inactive.

For `CCC(O)=C1C(=O)CC(C(=O)O)CC1=O` (centres undefined), the result in assay [1], in assay [2], in assay [3], in assay [4], in [5] and in assay [6] was inactive. Also, the outcome in assay [7], in assay [8], in [9], in [10], in [11] and in assay [12] was inactive. The outcome in [13], in [15] and in assay [17] was inactive.

Take `CCOC(=O)C(C)Oc1ccc(Oc2cnc3cc(Cl)ccc3n2)cc1` (centres undefined): the result in [1], in assay [2], in assay [3], in [4], in assay [5] and in [6] was inactive. Further, the outcome in assay [7], in assay [8], in assay [9], in assay [10], in assay [18] and in [11] was inactive. Besides, the result in [12], in [13] and in [17] was inactive.

As for `CCCCOCCOCCOCc1cc2c(cc1CCC)OCO2`, the result in [1], in [2], in assay [3], in assay [5], in assay [6] and in assay [7] was inactive. In addition, the result in [8], in assay [9], in assay [10], in assay [19], in assay [11] and in assay [12] was inactive. The outcome in assay [13], in assay [14] and in [15] was inactive. For the same molecule, in assay [4], the AC50 was 21 µM (active).

Consider `CCCCOC(=O)[C@@H](C)Oc1ccc(Oc2ccc(C(F)(F)F)cn2)cc1`, for which the outcome in assay [1], in assay [2], in assay [3], in assay [4], in assay [5] and in [7] was inactive. The result in [8], in [9], in assay [10], in assay [19], in assay [11] and in assay [12] was inactive. The outcome in [13], in assay [14], in [15] and in assay [17] was inactive. Also, in [6], the concentration at half-maximal activity (AC50) is 39 µM (active).

With `COC(=O)c1cccc(C)c1S(=O)(=O)NC(=O)Nc1nc(OCC(F)(F)F)nc(N(C)C)n1`, the result in assay [1], in assay [2], in assay [3], in assay [4], in assay [5] and in assay [6] was inactive. Also, the outcome in assay [7], in [8], in assay [9], in assay [10], in assay [11] and in assay [12] was inactive. Also, the outcome in assay [13], in [14] and in [15] was inactive.

In the case of `CCCCC(CC)COC(=O)c1ccccc1C(=O)O` (centres undefined), the result in assay [1], in [2], in [3], in assay [4], in assay [5] and in assay [6] was inactive. Also, the result in [7], in assay [8], in assay [9], in assay [10], in assay [19] and in assay [11] was inactive. For the same molecule, the outcome in assay [12], in assay [13] and in assay [14] was inactive. The AC50 in [15] is 5.04 µM (active).
